MARV entry inh – inhibitors of Marburg virus binding or cell entry; Marburg virus pseudotyped entry inhibition, cell reporter; Potency, µM (doses to about 37.8 µM), without a hit: top-dose activity change, negative = inhibition, hits mostly inhibitors; 300,000 compounds, 1.8% hits; AID 540276; calls by dose curve; tested in HEK293 cells
VACV mCherry inh – inhibitors of vaccinia virus infection (mCherry reporter signal) | 310,000 compounds, 0.63% hits | Vaccinia virus mCherry reporter infection, fluorescence | Potency, µM (titrated, usually from 36.5 µM), for the others: at the highest dose activity change, negative = inhibition, hits mostly inhibitors; calls by dose curve; tested in A549 cells; also: nearly all actives have a fitted effect of over 35% in size
FMDV inh – foot and mouth disease virus antiviral activity. Potency, µM (highest dose often 57.9 µM), for inactives: top-dose activity change, negative = inhibition, actives largely listed as inhibitors. 410,000 compounds, 1.2% hits. AID 1159524. FMDV antiviral cell-based qHTS; calls by dose curve; tested in HEK293T cells; also: read-out not given here; nearly all actives have a fitted effect of over 45% in size
HCV inh – inhibitors of hepatitis C virus infection; Huh7.5.1 HCVcc-Cre infection, luciferase reporter, 44 h; 340,000 compounds, 3.4% hits; AID 651820; Potency, µM (series often up to 41.8 µM), for the others: at the top dose activity change, negative = inhibition, actives largely listed as inhibitors; active = well fitted inhibition curve with a large enough effect; inconclusive = small, poorly fitted or top-dose-only effect, or another doubt; inactive = no such curve, though single readings can be large or run the other way
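Luciferase read-out (15 sec integration) after a 15 min room-temperature substrate step quantifies HCVcc-Cre infection. Cells, 1,000 per well, had compound added 4 h post-plating, then virus at ~0.5 moi, and were cultured 44 h.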
LASV entry inh – blocks Lassa virus binding to or entry into cells. Lassa virus pseudotype entry inhibition, cell reporter. Potency, µM (highest dose often 37.9 µM), without a hit: at the top dose activity change, negative = inhibition, usual class: inhibitors. 300,000 compounds, 1.2% hits; calls by dose curve; tested in HEK293 cells; also: nearly all actives have a fitted effect of over 50% in size
Vaccinia Venus – vaccinia inhibition (Venus reporter) | 330,000 compounds, 0.46% hits | Vaccinia virus Venus reporter expression, fluorescence | AID 720580 | Potency, µM (top dose mostly 36.5 µM), without a hit: at the highest dose activity change, negative = inhibition, most hits filed as inhibitors; calls by dose curve; tested in A549 cells; also: nearly all actives have a fitted effect of over 30% in size
* hit, by the source's call; i = inactive; ? = inconclusive; · = no result given; [ ] = dose if it differs, or a comment. This is a sample that favours compounds with a hit; in the whole collection about 5.3% have one here. % is scaled to controls: 0 for no effect and ±100 for the full control effect; potency is read from the fitted curve at half-maximal effect.

SMILES	MARV entry inh	VACV mCherry inh	FMDV inh	HCV inh	LASV entry inh	Vaccinia Venus
COc1ccc(-n2nc3c(N4CCCC(C(=O)NCCc5ccc(C)cc5)C4)nnc(C)c3c2C)cc1 (centres undefined)	·	?	-4%	·	-12%[46.1 µM]	?
CCOc1ccc(/C=C/C(=O)Nc2ccc3nc(N(CC)CC)cc(C)c3c2)cc1OC	11µM*	-20%	-22%	·	?	-13%
Cc1c(N)nc([C@H](CC(N)=O)NC[C@H](N)C(N)=O)nc1C(=O)N[C@H](C(=O)N[C@H](C)[C@@H](O)[C@H](C)C(=O)N[C@H](C(=O)NCCc1nc(-c2nc(C(=O)NCCCCN=C(N)N)cs2)cs1)[C@@H](C)O)[C@@H](O[C@@H]1O[C@@H](CO)[C@@H](O)[C@H](O)[C@@H]1O[C@H]1O[C@H](CO)[C@@H](O)[C@H](OC(N)=O)[C@@H]1O)c1cnc[nH]1	·	i	-3%	·	·	-27%
O=C(Nc1ncc(S(=O)(=O)c2ccc([N+](=O)[O-])cc2)s1)c1ccccc1F	·	-8%[7.34 µM]	-28%	-17%	·	2%[7.34 µM]
COc1ccc(-c2ccc(C(=O)N(C)Cc3csc(C)n3)c(N3CCC(N4CCc5ccccc5C4)CC3)n2)cc1	·	-9%	52%	·	·	10%
COc1cc2c(cc1NC(=O)CN(C)Cc1nc3ccccc3c(=O)[nH]1)oc1ccccc12	23µM*	·	2%	?	?	·
O=C1NC(=Nc2ccccc2)/C(=C/c2ccco2)S1	-16%	·	4%	11µM*	-1%	·
Cc1cc2c(c(-c3nc4ccccc4s3)c1)OC(CNC(=O)CCc1cccnc1)C2 (centres undefined)	·	-8%	12%	·	·	14%
CS(=O)(=O)Nc1cccc(-c2nc(NCc3ccccc3)c3ccccc3n2)c1	·	·	-21%	·	·	·
C=CCn1cccc(/C=C/C(=O)c2ccc(C(C)(C)C)cc2)c1=S	?	?	25µM*	10µM*	16µM*	?
Cc1ccc(C(=O)N2N=C(c3ccccc3O)CC2c2ccccc2)cc1 (centres undefined)	1%[46.1 µM]	i	0%	5%	6%[46.1 µM]	-1%
COc1ccc(N2CCN(Cc3nc4c(c(=O)[nH]c(=O)n4C)n3CC(C)C)CC2)cc1	7%[46.1 µM]	-12%	-8%	·	3%[46.1 µM]	-5%
O=C(COC(=O)c1ccccc1SCC(=O)NC1CCS(=O)(=O)C1)NC1CCS(=O)(=O)C1 (centres undefined)	?	i	1%	11%	-1%	18%
CN(C)Cc1ccccc1-c1nc(N(C)Cc2ccco2)c2ccccc2n1	·	-30%	-10%	·	·	-21%
COc1ccc(NCc2nc3ccccc3n2CCOc2ccc(C)cc2)cc1	?	-26%	?	8.9µM*	?	?
CC12CCC3c4ccc(O)cc4CCC3C1CCC2O (centres undefined)	·	·	-12%	·	·	·
O=C1C2C3C=CC(C4CC34)C2C(=O)N1/N=C/c1ccc([N+](=O)[O-])o1 (centres undefined)	?	-5%	?	11µM*	?	-7%
C=CCn1cc(/C=N/Nc2nc3ccccc3[nH]2)c2ccccc21	?	-26%	-71%	?	4.5µM*	?
CCCCc1c(-c2ccc(F)cc2F)ncn1CCc1ccccc1OC	·	?	-18%	·	·	-29%
CN1CCN(C(c2cccnc2)c2ccc3cccnc3c2O)CC1 (centres undefined)	22%	-2%	-17%	?	7%	-5%
O=C(CNC(=O)c1cccnc1)c1ccc(F)cc1	·	-16%	·	·	·	-7%
COc1cccc(OCCn2cc(/C=N/NC(=O)c3ccncc3)c3ccccc32)c1	?	-24%	?	-24%	6%	-19%
O=[N+]([O-])/C(C(=C(Cl)Cl)N1CCOCC1)=C1\NCCO1	-13%	16µM*	5%	1%	19%	10µM*
CN(C)CCNC(=O)c1ccc(Cl)s1	2%	·	4%	9%	10%	·
CCCCC(=O)Nc1cccc(NC(=O)c2cccc(Br)c2)c1	·	·	1%	11µM*	·	·
SMILES	MARV entry inh	VACV mCherry inh	FMDV inh	HCV inh	LASV entry inh	Vaccinia Venus
CNC[C@H](CC1CCCCC1)NC[C@H](CO)NCCc1cccc(C(F)(F)F)c1	·	?	-16%	?	·	20µM*
Cc1ccc(C(=O)N2CCN(c3ccc([N+](=O)[O-])c(NCc4cccnc4)c3)CC2)cc1	?	-27%	-12%	13µM*	?	?
C#CCOCCOCCOCCNc1nc(N2CCOCC2)nc(N2CCN(C(=O)CCCCCCCCCCNC(=O)[C@@H](CCSC)n3cc(CCO)nn3)CC2)n1	·	i	-14%	-28%	·	-28%
COc1ccc(Cc2nnc(Nc3ccccc3OC)[nH]c2=O)cc1	7%[46.1 µM]	i	2%	2.8µM*	3%	-16%
COc1ccc(-n2c(O)c(/C=N/NS(=O)(=O)c3ccc(C)cc3)c3ccccc3c2=O)cc1OC	-15%	5%	-8%	17%	?	i
CC(C)NC(=O)C1CCC(Cn2c(=O)c3sccc3n(CC(=O)N3CCCC3)c2=O)CC1 (centres undefined)	·	1%	5%	·	-23%[46.1 µM]	-4%
CCOc1cc(/C=C2/NC(=O)N(CC(=O)Nc3cccc(C)c3)C2=O)ccc1OC	?	-8%[1.46 µM]	-23%	-13%	?	-16%
CC[C@@H](C(=O)[C@@H](C)[C@@H](O)[C@H](C)[C@@H]1O[C@@H]([C@@H](CC)C(=O)O)CC[C@@H]1C)[C@H]1O[C@]2(C=C[C@@H](O)[C@]3(CC[C@@](C)([C@H]4CC[C@](O)(CC)[C@H](C)O4)O3)O2)[C@H](C)C[C@@H]1C	·	2.5µM*	?	0.35µM*	·	11µM*
COc1ccc(OC)c([C@H]2C(C(=O)c3sc(C)nc3C)=C(O)C(=O)N2CCN2CCOCC2)c1	-11%[46.1 µM]	·	·	·	·	·
Cc1nnc(SCC(=O)Nc2cc(C(C)(C)C)nn2-c2ccccc2)s1	-33%	-11%	-20%	8%	1%	-11%
CN(C)S(=O)(=O)c1ccc(N2CCCC2)c(C(=O)NCC2CCCCC2)c1	·	i	-14%	8.9µM*	·	-17%
Cn1c(NC(=O)c2ccccc2NC(=O)C(C)(C)C)nc2ccccc21	·	?	-17%	7.1µM*	·	?
CCOc1ccc(C(=O)O/N=C(\N)c2ccccn2)cc1	·	·	10µM*	-4%	·	·
O=C(NCCc1csc(-c2cccnc2)n1)c1c(F)cccc1F	-3%[46.1 µM]	-5%	12%	11µM*	4%	-14%
COc1cc2nc(N3CCN(C(=O)C4COc5ccccc5O4)CC3)nc(N)c2cc1OC (centres undefined)	12µM*	-20%	-18%	?	?	-13%
O=C(COC(=O)c1c2c(nc3ccccc13)/C(=C/c1ccco1)CC2)NC1CCCC1	?	?	12%	?	13µM*	-8%
COc1cccc(N2CCN(C(=O)C3CCN(S(=O)(=O)c4ccc5c(c4)CC(C)N5C(C)=O)CC3)CC2)c1 (centres undefined)	·	·	?	11µM*	·	·
Cc1cc2c(s1)Nc1ccccc1N=C2N1CCN(C)CC1	·	-4%	-7%	17%	·	-18%
Cc1ccc(CSc2nnc([C@@H]3CCCN3C(=O)OC(C)(C)C)o2)cc1	·	·	-28%	22µM*	·	·
O=C(CCCN1C(=O)/C(=C\c2ccccc2)SC1=S)Nc1ccc(O)cc1	?	?	-24%	?	?	28µM*
CC(=O)N1CCN(C(=O)CCc2nc3ccccc3c(=O)[nH]2)CC1	21%	·	-25%	6%	15%	·
CCn1ncc(Br)c1C(=O)Nc1cccc(F)c1	2%[46.1 µM]	-12%	-27%	2%	-4%[46.1 µM]	-18%
COc1ccccc1CNS(=O)(=O)c1ccc2c(c1)NC(=O)CO2	·	·	17%	12%	·	·
CCc1cccc(NC(=O)C(Cc2ccccc2)NS(=O)(=O)c2ccc3c(c2)c(=O)n(C)c(=O)n3C)c1 (centres undefined)	-27%[46.1 µM]	-10%	-15%	·	2%[46.1 µM]	-9%

High-throughput results: PubChem, National Center for Advancing Translational Sciences (NCATS)
